Measured values: PubChem BioAssay (Tox21)
Results filed as inconclusive are left out. Calls of active or inactive are those of the source. Unless noted, calls come from the whole dose curve; as a rule, active = well fitted curve in the direction sought with a large enough effect in the repeat runs; inconclusive = weak or mixed curves; inactive = no such curve, though single readings can be large; an effect the other way counts as inactive or inconclusive.

Legend:
[1] = qHTS assay to identify small molecule agonists of the peroxisome proliferator-activated receptor delta (PPARd) signaling pathway - cell viability counter screen (AID 743211); conditions: PPARd-bla HEK293H viability, CellTiter-Glo luminescence, 17 h; series mostly up to 62.6 µM; note: % is set by controls: 0 for no effect and ±100 for the full control effect; nearly all actives have a fitted effect of over 55% in size
Summary of the method: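 Counter screen for cytotoxicity run in parallel with the PPARd reporter screen. Beta-lactamase reporter HEK293H cells exposed to compounds 17 h; ATP-based CellTiter-Glo luminescence quantified viability.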

[2] = qHTS assay to identify small molecule agonists of the farnesoid-X-receptor (FXR) signaling pathway - cell viability counter screen (AID 743218); conditions: FXR-bla HEK293T viability, CellTiter-Glo luminescence, 16 h; series mostly up to 62.6 µM; note: % is set by controls: 0 for no effect and ±100 for the full control effect; nearly all actives have a fitted effect of over 45% in size
Summary of the method: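 Luminescence from CellTiter-Glo, read after 30 min at RT, reports viability of GeneBLAzer FXR-UAS-bla HEK 293T cells treated 16 h with compounds in the wells used for the beta-lactamase reporter.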

[3] = molecular target: Bile acid receptor (Homo sapiens) (UniProt Q96RI1); assay: qHTS assay to identify small molecule agonists of the farnesoid-X-receptor (FXR) signaling pathway (AID 743220; active = well fitted activation curve with a large enough effect in the signal ratio in the repeat runs, not every such curve was filed as active; the % refers to the signal ratio; note: % is set by controls: 0 for no effect and ±100 for the full control effect); conditions: HEK293T FXR-UAS-bla, beta-lactamase FRET ratio, 16 h; series mostly up to 62.6 µM
Summary of the method: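 FXR-UAS-bla HEK 293T cells carrying a UAS-driven beta-lactamase reporter were plated for 5 h at 37C/5% CO2, then exposed to DMSO-dissolved Tox21 10K compounds for 16 h at 37C. A LiveBLAzer B/G FRET substrate was loaded for 2 h at room temperature before fluorescence reading.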

[4] = molecular target: Vitamin D3 receptor (Homo sapiens) (UniProt P11473); assay: qHTS assay to identify small molecule agonists of the vitamin D receptor (VDR) signaling pathway (AID 743222; calls by dose curve; note: % is set by controls: 0 for no effect and ±100 for the full control effect); conditions: HEK293T VDR-UAS-bla, beta-lactamase FRET ratio, 16 h; series mostly up to 63.5 µM
Summary of the method: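 Beta-lactamase reporter readout (LiveBLAzer B/G FRET, 2 h RT) in VDR-bla cells after 16 h compound treatment at 37C, 5% CO2; cells pre-incubated 4 h before pin transfer of DMSO solutions.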

[5] = molecular target: Vitamin D3 receptor (Homo sapiens) (UniProt P11473); assay: qHTS assay to identify small molecule antagonists of the vitamin D receptor (VDR) signaling pathway (AID 743223; active = well fitted inhibition curve with a large enough effect in the signal ratio in the repeat runs, not every such curve was filed as active; the % refers to the signal ratio; note: % is set by controls: 0 for no effect and ±100 for the full control effect); conditions: VDR-UAS-bla HEK293T, beta-lactamase FRET ratio, 16 h; series mostly up to 61 µM
Summary of the method: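 Cells carrying a VDR-driven beta-lactamase reporter (VDR-bla) were co-treated with compound and 3 nM final 1alpha,25-dihydroxyvitamin D3 for 16 h at 37C; reporter activity was measured as FRET substrate fluorescence after 2 h at room temperature.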

[6] = qHTS assay to identify small molecule agonists of the vitamin D receptor (VDR) signaling pathway - cell viability counter screen (AID 743224); conditions: VDR-bla HEK293T viability, CellTiter-Glo luminescence, 16 h; series mostly up to 62.6 µM; note: % is set by controls: 0 for no effect and ±100 for the full control effect; nearly all actives have a fitted effect of over 50% in size
Summary of the method: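 Cytotoxicity counter screen: VDR-bla cells, 16 h compound exposure at 37C, 5% CO2; CellTiter-Glo luminescence, 30 min RT, same wells as bla read.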

[7] = qHTS assay to identify small molecule antagonists of the vitamin D receptor (VDR) signaling pathway - cell viability counter screen (AID 743225); conditions: VDR-bla HEK293T viability, CellTiter-Glo luminescence, 16 h; series mostly up to 61 µM; note: % is set by controls: 0 for no effect and ±100 for the full control effect; nearly all actives have a fitted effect of over 50% in size
Summary of the method: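 HEK293T VDR-bla; cpd + 1a,25-(OH)2D3 3 nM final, 16 h 37C/5% CO2; B/G FRET substrate 2 h RT; then CellTiter-Glo 30 min RT, luminescence.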

[8] = qHTS assay to identify small molecule agonists of the NFkB signaling pathway - cell viability counter screen (AID 1159515; calls by dose curve; note: % is set by controls: 0 for no effect and ±100 for the full control effect; nearly all actives have a fitted effect of over 55% in size); conditions: NFkB-bla ME-180 viability, CellTiter-Glo luminescence, 5 h; series mostly up to 61 µM
Summary of the method: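 ME-180 NFkB-bla cells, 2,000/well; overnight attach; compound 5 hr, 37 C/5% CO2; LiveBLAzer substrate 1.5 hr RT; then CellTiter-Glo in same wells, 30 min RT, luminescence read.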

[9] = qHTS assay to identify small molecule agonists of the endoplasmic reticulum stress response signaling pathway - cell viability counter screen (AID 1159517; calls by dose curve;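 note: HeLa cells carrying an ER stress response element beta-lactamase reporter; % is set by controls: 0 for no effect and ±100 for the full control effect; nearly all actives have a fitted effect of over 50% in size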); conditions: ESRE-bla HeLa viability, CellTiter-Glo luminescence, 5 h; series mostly up to 61 µM
Summary of the method: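 Steps: seed 1,500 ESRE-bla HeLa cells per well; incubate overnight at 37 C, 5% CO2; add compounds in DMSO for 5 hr; run FRET substrate 2 hr RT; add CellTiter-Glo, wait 30 min, read luminescence.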

[10] = qHTS assay to identify small molecule antagonists of the retinoid-related orphan receptor gamma (ROR-gamma) signaling pathway - cell viability counter screen (AID 1159520); conditions: Tet-on RORgamma CHO cells viability, ATP luminescence, 16 h; series mostly up to 92.4 µM; note: % is set by controls: 0 for no effect and ±100 for the full control effect; nearly all actives have a fitted effect of over 50% in size
Summary of the method: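 Tet-on ROR gamma CHO cells were given compounds for 2 hr, then doxycycline hyclate at 1 uM final, and incubated 16 hr at 37 C. Viability was measured as ATP content by CellTiter-Glo luminescence.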

[11] = molecular target: Nuclear receptor ROR-gamma (Homo sapiens) (UniProt P51449); assay: qHTS assay to identify small molecule antagonists of the retinoid-related orphan receptor gamma (ROR-gamma) signaling pathway (AID 1159521); conditions: Tet-on RORgamma CHO cells, RORE-luciferase, 16 h; series mostly up to 92.4 µM
Summary of the method: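 Cells were plated, rested 4 h at 37 C, exposed to compounds for 2 h, then given 1 uM final doxycycline hyclate to induce RORγ expression. After 16 h, ONE-Glo luminescence from the ROR response element reporter was measured.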

[12] = qHTS assay to identify small molecule agonists of the AP-1 signaling pathway - cell viability counter screen (AID 1159525; calls by dose curve; note: nearly all actives have a fitted effect of over 55% in size); conditions: ME-180 AP-1-bla cells viability, ATP luminescence, 5 h; series mostly up to 76.8 µM
Summary of the method: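 Same-well cytotoxicity counter screen of the Tox21 10K library in ME-180 cells. The readout is ATP-dependent luminescence after 5 h compound treatment. Data are normalised to DMSO and tetra n-octyl ammonium bromide controls.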

[13] = qHTS assay to identify small molecule antagonists of the peroxisome proliferator-activated receptor delta (PPARd) signaling pathway - cell viability counter screen (AID 743213); conditions: PPARd-bla HEK293H viability, CellTiter-Glo luminescence, 17 h; series mostly up to 62 µM
Summary of the method: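 Viability counter-screen, qHTS format: PPARd-bla HEK293H, L165041 300 nM final, 17 h compound exposure at 37 C, CellTiter-Glo luminescence after 30 min RT.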

[14] = qHTS assay to identify small molecule antagonists of the farnesoid-X-receptor (FXR) signaling pathway - cell viability counter screen (AID 743221; active = well fitted cell-killing curve with a large enough effect in the repeat runs, not every such curve was filed as active); conditions: FXR-bla HEK293T viability, CellTiter-Glo luminescence, 16 h; series mostly up to 62.6 µM
Summary of the method: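 Multiplexed counter screen: viability of FXR-bla HEK 293T cells under agonist stimulation by chenodeoxycholic acid (50 uM, final) and test compound for 16 h at 37 C, measured by CellTiter-Glo luminescence in the reporter wells.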

[15] = qHTS assay to identify small molecule agonists of the AP-1 signaling pathway (AID 1159526; calls by dose curve; note: % is set by controls: 0 for no effect and ±100 for the full control effect); conditions: ME-180 (cervical carcinoma) AP-1-bla reporter, beta-lactamase FRET ratio, 5 h; series mostly up to 76.8 µM
[16] = molecular target: Peroxisome proliferator-activated receptor delta (Homo sapiens) (UniProt Q03181); assay: qHTS assay to identify small molecule agonists of the peroxisome proliferator-activated receptor delta (PPARd) signaling pathway (AID 743212; calls by dose curve; note: % is set by controls: 0 for no effect and ±100 for the full control effect); conditions: HEK293H PPARd-UAS-bla, beta-lactamase FRET ratio, 17 h; series mostly up to 62.6 µM
Summary of the method: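 Read-out: beta-lactamase FRET fluorescence after 2 h room-temperature incubation with LiveBLAzer B/G substrate. Cells were HEK293H carrying a UAS-bla reporter for PPARd, treated at 37 C with DMSO-dissolved compounds.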

[17] = molecular target: Bile acid receptor (Homo sapiens) (UniProt Q96RI1); assay: qHTS assay to identify small molecule antagonists of the farnesoid-X-receptor (FXR) signaling pathway (AID 743217; active = well fitted inhibition curve with a large enough effect in the signal ratio in the repeat runs, not every such curve was filed as active; the % refers to the signal ratio; note: % is set by controls: 0 for no effect and ±100 for the full control effect); conditions: HEK293T FXR-UAS-bla, beta-lactamase ratio, CDCA-stimulated, 16 h; series mostly up to 62.6 µM
Summary of the method: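 Read-out: beta-lactamase FRET fluorescence (LiveBLAzer B/G substrate, 2 h, room temperature) in GeneBLAzer FXR-UAS-bla HEK 293T cells. Compounds were co-dosed with 50 uM chenodeoxycholic acid (final) and incubated 16 h at 37 °C.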

[18] = qHTS assay to identify small molecule agonists of the endoplasmic reticulum stress response signaling pathway (AID 1159516; active = well fitted activation curve with a large enough effect in the signal ratio in the repeat runs, not every such curve was filed as active; the % refers to the signal ratio; note: % is set by controls: 0 for no effect and ±100 for the full control effect); conditions: ESRE-bla HeLa, ER stress beta-lactamase reporter, 5 h; series mostly up to 61 µM
Summary of the method: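 HeLa ESRE-bla reporter line; cpd 5 h, 37 C/5% CO2; LiveBLAzer B/G FRET substrate 2 h RT; ex 405, em 460/530 nm.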

[19] = molecular target: Retinoic acid receptor RXR-alpha (Homo sapiens) (UniProt P19793); assay: qHTS assay to identify small molecule agonists of the RXR signaling pathway (AID 1159527; calls by dose curve; note: % is set by controls: 0 for no effect and ±100 for the full control effect; nearly all actives have a fitted effect of over 35% in size); conditions: HEK293T RXRa-UAS-bla, beta-lactamase ratio, 16 h; series mostly up to 76.8 µM
Summary of the method: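 Cells plated at 2,000/well, rested 5 hr at 37 C, pin-dosed with DMSO compound solutions, incubated 16 hr, then loaded with B/G FRET substrate for 2 hr at RT before dual-emission fluorescence reading.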

Vitamin D3 receptor (Homo sapiens), sequence (P11473 whole entry, looked up): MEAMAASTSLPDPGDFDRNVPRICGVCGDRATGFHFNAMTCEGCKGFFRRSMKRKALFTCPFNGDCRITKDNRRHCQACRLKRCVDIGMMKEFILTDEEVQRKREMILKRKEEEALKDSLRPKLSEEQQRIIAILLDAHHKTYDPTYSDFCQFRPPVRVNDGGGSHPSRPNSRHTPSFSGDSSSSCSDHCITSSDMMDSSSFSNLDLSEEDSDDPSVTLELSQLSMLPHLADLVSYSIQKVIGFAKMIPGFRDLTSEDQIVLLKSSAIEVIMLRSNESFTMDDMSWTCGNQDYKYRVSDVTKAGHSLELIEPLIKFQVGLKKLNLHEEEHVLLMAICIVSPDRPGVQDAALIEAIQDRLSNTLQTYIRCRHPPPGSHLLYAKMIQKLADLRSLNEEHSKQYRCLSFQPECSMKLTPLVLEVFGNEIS
Bile acid receptor (Homo sapiens), sequence (Q96RI1 whole entry, looked up): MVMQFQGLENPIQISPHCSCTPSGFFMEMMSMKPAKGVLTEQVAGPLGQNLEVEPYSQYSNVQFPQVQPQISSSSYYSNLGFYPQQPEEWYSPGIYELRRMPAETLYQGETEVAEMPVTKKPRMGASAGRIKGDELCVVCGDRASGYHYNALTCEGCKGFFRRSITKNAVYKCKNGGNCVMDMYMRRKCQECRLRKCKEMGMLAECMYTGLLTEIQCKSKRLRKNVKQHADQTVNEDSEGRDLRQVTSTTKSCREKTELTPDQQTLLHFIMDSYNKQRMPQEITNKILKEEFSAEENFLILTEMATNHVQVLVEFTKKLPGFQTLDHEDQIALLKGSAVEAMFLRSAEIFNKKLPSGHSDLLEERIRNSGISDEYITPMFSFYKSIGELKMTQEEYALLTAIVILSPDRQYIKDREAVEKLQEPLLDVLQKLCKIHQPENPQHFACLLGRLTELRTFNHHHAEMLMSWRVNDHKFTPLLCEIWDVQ
Peroxisome proliferator-activated receptor delta (Homo sapiens), sequence (Q03181 whole entry, looked up): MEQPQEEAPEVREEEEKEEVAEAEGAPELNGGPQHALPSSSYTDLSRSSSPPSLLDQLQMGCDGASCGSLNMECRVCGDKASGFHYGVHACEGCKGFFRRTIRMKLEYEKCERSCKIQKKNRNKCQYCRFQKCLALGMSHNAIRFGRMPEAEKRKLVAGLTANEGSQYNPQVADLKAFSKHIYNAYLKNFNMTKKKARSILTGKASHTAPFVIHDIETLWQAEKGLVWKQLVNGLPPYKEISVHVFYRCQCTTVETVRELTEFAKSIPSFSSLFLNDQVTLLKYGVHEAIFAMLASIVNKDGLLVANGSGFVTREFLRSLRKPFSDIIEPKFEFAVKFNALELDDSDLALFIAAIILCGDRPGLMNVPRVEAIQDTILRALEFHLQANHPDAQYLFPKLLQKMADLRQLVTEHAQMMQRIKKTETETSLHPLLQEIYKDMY
Retinoic acid receptor RXR-alpha (Homo sapiens), sequence (P19793 whole entry, looked up): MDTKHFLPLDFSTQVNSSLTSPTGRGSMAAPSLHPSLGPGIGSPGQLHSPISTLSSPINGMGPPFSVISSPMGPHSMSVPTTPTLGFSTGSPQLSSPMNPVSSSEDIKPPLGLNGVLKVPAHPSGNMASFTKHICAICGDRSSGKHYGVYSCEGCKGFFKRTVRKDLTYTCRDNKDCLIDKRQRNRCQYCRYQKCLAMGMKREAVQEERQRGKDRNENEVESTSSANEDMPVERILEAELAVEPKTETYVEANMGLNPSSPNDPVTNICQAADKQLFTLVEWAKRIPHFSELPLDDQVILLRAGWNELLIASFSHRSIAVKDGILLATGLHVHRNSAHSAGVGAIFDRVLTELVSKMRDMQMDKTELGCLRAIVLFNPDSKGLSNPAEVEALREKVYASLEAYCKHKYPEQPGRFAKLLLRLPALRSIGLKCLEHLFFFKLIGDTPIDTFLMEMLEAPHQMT

O=C(O)C1CCC(C(=O)O)CC1 (stereo unspecified)
inactive: Potency [1] | Potency [2] | outcome [3] | outcome [4] | Potency [5] | Potency [6] | Potency [7] | Potency [8] | outcome [9] | Potency [10] | Potency [11] | Potency [12]

CCCCCCCCN(C)C
inactive: Potency [1] | Potency [13] | Potency [2] | Potency [14] | outcome [4] | Potency [6] | Potency [7] | Potency [8] | outcome [9] | Potency [10] | Potency [11] | Potency [12] | Potency [15]

CN1CCN(C2=Nc3ccccc3Sc3ccc(Cl)cc32)CC1
inactive: Potency [1] | outcome [16] | Potency [13] | outcome [17] | Potency [14] | Potency [5] | Potency [6] | Potency [7] | Potency [8] | Potency [18] | outcome [9] | Potency [11] | Potency [12] | Potency [19]

C=CCCCCCC
inactive: Potency [1] | outcome [17] | Potency [2] | outcome [3] | Potency [7] | Potency [8] | Potency [18] | outcome [9] | Potency [11] | Potency [12]

O=C(CCN1CCN2CCCC2C1)N1c2ccccc2Sc2ccc(Cl)cc21 (stereo unspecified)
inactive: Potency [1] | Potency [14] | outcome [4] | Potency [5] | Potency [6] | Potency [7] | Potency [8] | outcome [9] | activity, negative = cytotoxicity [10] -0.0801% [at 19 µM] | activity change, negative = inhibition [11] -2.48% [at 19 µM] | viability change, negative = cytotoxic [12] -1.69% [at 15.8 µM] | activation [15] -5.81% [at 15.8 µM]
